From PubChem
An excerpt weighted towards active compounds, which were near 3.7% of everything screened.
FMDV antiviral: antivirals against foot and mouth disease virus; FMDV antiviral cell-based qHTS; Potency, µM (highest dose often 57.9 µM), inactives show at the top dose activity change, negative = inhibition, actives largely listed as inhibitors; hit rate 1.2% among 410,000; AID 1159524; calls by dose curve; tested in HEK293T cells; further: read-out not given here; nearly all actives have a fitted effect of over 45% in size
Sm TGR inh: S. mansoni TGR enzyme inhibition. purified TGR, DTNB reduction, TNB absorbance 405 nm. Potency, µM (titrated, usually from 114 µM), without a hit: at the highest dose activity change, negative = inhibition, usual class: inhibitors. Q962Y6. hit rate 3% among 360,000; further: nearly all actives have a fitted effect of over 60% in size
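TGR 20 nM + NADPH 100 uM (dispensed conc.), cpd preinc 15 min RT; start with NADPH (500 uM addition) then DTNB (15 mM addition). Kinetic TNB absorbance, 405 nm filter. Four-parameter Hill fit across titration.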
RE007 growth inh: less growth of the S. pombe RE007 Vpr strain. S. pombe RE007 Vpr strain, BacTiter-Glo ATP luminescence, 24 h. Potency, µM (doses to about 92.2 µM), for inactives: at the top dose activity change, negative = less growth, hits mostly inhibitors. hit rate 0.21% among 360,000. AID 651644; active means well fitted falling curve with a large enough effect; inconclusive means small, poorly fitted or top-dose-only effect; inactive means no such curve, though single readings can be large or run the other way; further: nearly all actives have a fitted effect of over 50% in size
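Fission yeast strain RE007, carrying one chromosomally integrated HIV-1 vpr copy, was seeded at OD 0.01 in PMG+AL medium with 23 nL pinned compound. After 24 h at 30 °C and 99% humidity, viability was read by BacTiter-Glo luminescence.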
Tb PYK inh: blocks Trypanosoma brucei pyruvate kinase. Potency, µM (titrated, usually from 76.8 µM), without a hit: top-dose activity, negative = inhibition, hits mostly inhibitors. hit rate 0.12% among 410,000. TbPYK enzyme, Kinase-Glo Plus ATP luminescence, 45 min; further: nearly all actives have a fitted effect of over 50% in size
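TbPYK + substrate in 50 mM TEA pH 7.2, 100 mM KCl, 10 mM MgCl2, 0.05% BSA, 0.01% Tween-20; cpd pinned; ADP 130 uM final; 45 min RT; Kinase-Glo Plus 10 min; luminescence endpoint.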
The depositor's hits bear a star; [ ] = another dose, or the depositor's remark. Unless noted, the call rests on the fitted dose curve; in most records, active means well fitted curve in the direction sought with a large enough effect; inconclusive means small, poorly fitted or top-dose-only effect, or another doubt; inactive means no such curve, though single readings can be large; an effect the other way counts as inactive or inconclusive. On the % scale 0 is the no-effect control and ±100 the full control effect; potency means the concentration at half of the fitted maximal effect.

How did CCN(CC)C(=O)c1cccc(-c2csc(C(C)(O)c3ccc(F)c(F)c3)n2)c1 (stereo not drawn) do in these assays?
FMDV antiviral: 25µM*; RE007 growth inh: 6%; Tb PYK inh: -2%

What do the screens show for `O=C(CNc1cccc(F)c1)Nc1cccc(S(=O)(=O)N2CCCCC2)c1`?
FMDV antiviral: 17%; Sm TGR inh: 1%; RE007 growth inh: 0%; Tb PYK inh: -7%

What do the screens show for `Cc1ccc2c(c1)N(C(=O)N1CCC(C(=O)Nc3cccc(F)c3)CC1)CCO2`?
FMDV antiviral: inconclusive; Sm TGR inh: 8%; Tb PYK inh: 1%

How did O=C(NCCc1nnc2n1CCN(Cc1cc3ccccc3o1)CC2)c1ccoc1 do in these assays?
FMDV antiviral: -28%

How did O=C(Nc1ccc(C(=O)N2CCN(c3ccccn3)CC2)cc1)c1ccc(Br)o1 do in these assays?
FMDV antiviral: -24%; Sm TGR inh: 45µM*; RE007 growth inh: -1%; Tb PYK inh: -6%

How did COc1ccccc1CNc1nc(NCc2cccc(OC)c2OC)c2sccc2n1 do in these assays?
FMDV antiviral: 40µM*; RE007 growth inh: inconclusive; Tb PYK inh: 0%

How did CC(C)N1C(=O)/C(=C\c2nc3ccccc3c(=O)[nH]2)c2ccccc21 do in these assays?
FMDV antiviral: 40µM*; Sm TGR inh: 2%; RE007 growth inh: 6%; Tb PYK inh: -8%

What do the screens show for `CC(C)(C)c1ccc(-c2nc3cc(N)ccc3o2)cc1`?
FMDV antiviral: inconclusive; Sm TGR inh: 4%; RE007 growth inh: 15%; Tb PYK inh: -4%

Results for CCOC(=O)c1ccc(N2C(=O)CC(NC3CCN(C(=O)c4ccc(F)cc4)CC3)C2=O)cc1 (stereo not drawn) ?
FMDV antiviral: 1%; Sm TGR inh: 50µM*; RE007 growth inh: 0%; Tb PYK inh: 1%

How did O=C(O)c1ccc(N/N=C/c2c(F)cccc2Cl)cc1 do in these assays?
FMDV antiviral: 32µM*; Sm TGR inh: -27%; RE007 growth inh: -25%; Tb PYK inh: 10%

Results for COc1ccc(CN(C)C(=O)C(Cc2ccccc2)NC(=O)c2ccccc2)cc1F (stereo not drawn) ?
FMDV antiviral: -10%; Sm TGR inh: 3%; RE007 growth inh: -6%; Tb PYK inh: 6%

How did CCCOc1ccc(C(=O)Nc2ccc3oc(-c4ccc(N(C)C)cc4)nc3c2)cc1 do in these assays?
FMDV antiviral: 2%; Sm TGR inh: -1%; Tb PYK inh: 4%

How did Cc1cn(C)c(CC(=O)NCc2ccccc2Cl)c1C(=O)O do in these assays?
FMDV antiviral: -7%; Sm TGR inh: -3%; Tb PYK inh: -5%

Results for CCCSc1ccc2nc(-c3ccccc3)cn2c1 ?
FMDV antiviral: 2.2µM*; Sm TGR inh: -1%; RE007 growth inh: inconclusive; Tb PYK inh: inconclusive

What do the screens show for `Oc1cc[c]([Hg][Cl])cc1`?
Tb PYK inh: 1.4µM*

How did Cc1ccc(C(=O)N2CCN(c3ccc(NC(=O)c4ccc(Br)o4)cc3)CC2)cc1 do in these assays?
FMDV antiviral: inconclusive; Sm TGR inh: 9%; RE007 growth inh: 12%; Tb PYK inh: -9%

How did CCOc1cccc(CC(=O)NCc2ccc3c(c2)CCN3C(=O)c2cccc(C)c2)c1OCC do in these assays?
FMDV antiviral: 14µM*; Sm TGR inh: 0%; Tb PYK inh: 3%

What do the screens show for `O=C(CCl)Nc1ccccc1Sc1ccc(Cl)cc1`?
FMDV antiviral: 32µM*; Sm TGR inh: -32%; RE007 growth inh: 1%[3.69 µM]

Results for Nc1c(C(=O)NCCN2CCOCC2)c2nc3ccccc3nc2n1Cc1ccco1 ?
FMDV antiviral: -21%; Sm TGR inh: inconclusive; RE007 growth inh: -4%; Tb PYK inh: -2%

What do the screens show for `CC(=O)c1cccc(Nc2ncnc3c2cnn3-c2cccc(Cl)c2)c1`?
FMDV antiviral: -14%; Sm TGR inh: 2%; Tb PYK inh: -6%
